Consider 40 molecules from PubChem BioAssay (NCATS).

Calls of active or inactive are those of the source. Where a call stands in place of a potency, no number is given. Calls come from the whole dose curve; as a rule, active = well fitted curve in the direction sought with a large enough effect; inconclusive = small, poorly fitted or top-dose-only effect, or another doubt; inactive = no such curve, though single readings can be large or run the other way.

Sequence of Galactokinase (Homo sapiens) (P51570 whole entry, looked up): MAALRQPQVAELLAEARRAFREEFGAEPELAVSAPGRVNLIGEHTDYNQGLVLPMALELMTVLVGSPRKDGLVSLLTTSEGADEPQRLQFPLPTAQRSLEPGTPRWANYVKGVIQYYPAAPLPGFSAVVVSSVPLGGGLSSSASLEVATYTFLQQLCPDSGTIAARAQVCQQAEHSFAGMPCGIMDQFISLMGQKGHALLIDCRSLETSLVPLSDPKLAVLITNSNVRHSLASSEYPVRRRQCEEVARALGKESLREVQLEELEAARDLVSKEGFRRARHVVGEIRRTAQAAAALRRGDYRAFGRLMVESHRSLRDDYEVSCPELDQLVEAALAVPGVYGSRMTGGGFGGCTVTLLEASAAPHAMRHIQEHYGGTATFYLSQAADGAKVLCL

This test has as its target Galactokinase (Homo sapiens) (UniProt P51570). The test can be described thus: qHTS Validation Assay for Inhibitors of Human Galactokinase (GALK) (AID 493189). The settings on record: purified human GALK enzyme activity, qHTS 7-point titration; series mostly up to 57.5 µM. An excerpt:
NIH Molecular Libraries Probe Production Centers Network [MLPCN]
NIH Chemical Genomics Center [NCGC]
Assay Submitter (PI): Kent Lai (University of Utah School of Medicine, 50 N Mario Capecchi Drive, Salt Lake City, UT 84132)
Inherited deficiency of galactose-1-phosphate uridyltransferase (GALT) can result in a potentially lethal disorder called Classic Galactosemia (OMIM 230400). Several lines of evidence indicate that an elevated level of galactose-1-phosphate (gal-1-p), the product of galactokinase (GALK), is a major, if not sole, pathogenic mechanism in patients with classic galactosemia. Therefore, finding inhibitors of GALK is a potential novel therapy for this inherent metabolic disease and is the long term goal of this project.
GALK (provided by the assay submitter) was assayed using ATP and D-(+)-Galactose (Sigma-Aldrich cat# G0750) as substrates. Promega Kinase-Glo Plus (cat# V3774) technology was used to detect the residual ATP following kinetic reaction. Briefly, the Kinase-Glo Plus contains Ultra-Glo [2] luciferase and D-luciferin which generates a bioluminescence signal from the remaining ATP.
NCGC Assay Protocol Summary:
Three uL/well of ATP-buffer solution (35 uM ATP, 20mM HEPES pH8.0, 5 mM MgCl2, 60 mM NaCl, 1 mM DTT, 0.01% BSA final concentration) was dispensed into 1536-well, assay plates (Greiner, solid white medium-binding plates) with Aurora Discovery BioRAPTR Flying Reagent Dispenser (FRD; Beckton-Dickenson). Compound solution (23 nL) was transferred to the assay plate using the Kalypsys 1536-pin tool. One uL/well GALK-galactose solution (5 nM GALK, 100 uM galactose, 20 mM HEPES pH8.0, 5 mM MgCl2, 60 mM NaCl, 1 mM DTT, 0.01% BSA final concentration) was then added using the FRD yielding a total kinase reaction volume of 4 uL/ well. After 1 hour of room temperature incubation, 4 uL Kinase-Glo Plus reagent was added for a final assay volume of 8 uL/ well. Luminescence was detected with the ViewLux plate reader (Perkin Elmer, Waltham, MA) after 10 min incubation using a 1 sec exposure time and 2x binning.
On the technique in general: Quantitative high-throughput screening tests each substance at several concentrations.
With `CCCCCCCCCCC/C=C\C(C)(C)/C=C\CCCC(=O)O`, the Potency result is “inactive”.

With `NCCCCN`, the Potency result is “inactive”.

As for `C=CC1(C)CC(=O)C2(O)C(C)(O1)C(OC(C)=O)C(O)C1C(C)(C)CCC(O)C12C` (stereo not given), the Potency result is “inactive”.

As to `N=C(N)c1ccc(N)cc1`, the Potency result was “inactive”.

`O=C(O)[C@H]1NCCC[C@H]1C(=O)O`: the Potency result was “inactive”.

Take `CC(=O)NNC(=O)N1Cc2ccccc2Oc2ccc(Cl)cc21`: the Potency entry was “inactive”.

Consider `COC(=O)[C@H](NC(=O)c1cc(-c2ccccc2)nc2ccccc12)c1ccccc1`, for which the Potency result was “inactive”.

Take `CNC(=O)c1cc2c(cn1)[nH]c1ccccc12`: the Potency entry was “inactive”.

With `O=C(O)c1cc2cc(F)ccc2[nH]1`, the Potency result is “inactive”.

Regarding `N#C/C(=C\c1ccc(O)c(O)c1)C(=O)NCCCNC(=O)/C(C#N)=C/c1ccc(O)c(O)c1`, the Potency result is “inactive”.

With `COc1cccc(OC)c1OCCNCC1CSc2ccccc2O1` (stereo not given), the Potency entry was “inactive”.

For `C[C@H](O)C(=O)C1=Nc2c(nc(N)[nH]c2=O)NC1`, the Potency result was “inactive”.

As for `O=C(O)/C=C/c1cnc[nH]1`, the Potency result was “inactive”.

Consider `O=C1NC(=O)c2cc(Nc3ccccc3)c(Nc3ccccc3)cc21`, for which the Potency result was “inactive”.

As for `Cc1ccccc1/C=C/C1=NCCN1`, the Potency result was “inactive”.

As to `OC1(c2ccc(Cl)cc2)CCN(Cc2c[nH]c3ccccc23)CC1`, the Potency entry was “inactive”.

`[N-]=[N+]=Nc1ccc(C(=O)CSC[C@H](NC(=O)CC[C@H](N)C(=O)O)C(=O)NCC(=O)O)cc1`: the Potency result is “inactive”.

For the molecule `Nc1nc2ccc(Cl)cc2c2nc(-c3ccco3)nn12`, the Potency entry is “inactive”.

As for `COc1ccccc1N1CCN(CCCCNC(=O)c2ccc3ccccc3c2)CC1`, the Potency result is “inactive”.

`C=CC[C@H](N)C(=O)O`: the Potency entry is “inactive”.

On to `O=C(O)C1=CCNCC1`, for which the Potency entry is “inactive”.

As to `CCCCCC[C@@H]([C@@H](C)O)n1cnc2c(N)ncnc21`, the Potency result was “inactive”.

`CC(=O)O[C@H]1CC2(C)[C@@H](C[C@@H](O)[C@H]3[C@@]4(C)CC[C@@H](O)[C@@H](C)[C@@H]4CC[C@@]32C)C1=C(CCC=C(C)C)C(=O)O` (stereo not given in full): the Potency entry is “inactive”.

For the molecule `N[C@@H](Cc1ccc(F)cc1)C(=O)O`, the Potency entry is “inactive”.

Consider `COc1cc2c(CCNC(C)=O)c[nH]c2cc1O`, for which the Potency entry is “inactive”.

For `N#CC(=C(\N)Sc1ccccc1N)/C(C#N)=C(/N)Sc1ccccc1N`, the Potency result is “inactive”.

On to `CCCCCCN(CCCCCC)C(=O)Cc1c(-c2ccc(F)cc2)[nH]c2ccccc12`, for which the Potency entry was “inactive”.

Turning to `C=CCN1CCc2c(cc(O)c(O)c2Br)[C@@H](c2ccccc2)C1`, the Potency result was “inactive”.

With `O=C(O)c1cccnc1C(=O)O`, the Potency entry was “inactive”.

Consider `Nc1ncnc2c1c(-c1ccc(Oc3ccccc3)cc1)cn2C1CCCC1`, for which the Potency result is “inactive”.

For the molecule `CCCc1c(OCCCOc2ccc(OCC(=O)O)cc2)ccc(C(C)=O)c1O`, the Potency result was “inactive”.

Turning to `CN1C2CCC1CC(OC(c1ccccc1)c1ccccc1)C2` (stereo not given), the Potency result is “inactive”.

`NCC(O)C1CCCCCCC1` (stereo not given): the Potency entry was “inactive”.

Take `Cc1nc(N=Nc2ccc(C(=O)O)cc2)c(COP(=O)(O)O)c(C=O)c1O`: the Potency result is “inactive”.

For the molecule `NC1(C(=O)O)CCCCC1`, the Potency entry is “inactive”.

On to `CCCn1c(=O)c2[nH]c(C3CCCC3)nc2n(CCC)c1=O`, for which the Potency result was “inactive”.

Regarding `CC(=O)NCCc1c[nH]c2ccc(O)cc12`, the Potency result was “inactive”.

On to `N=C(N)c1ccc(OCCCCCOc2ccc(C(=N)N)cc2)cc1` (tested in a mixture with another compound), for which the Potency entry is “inactive”.

With `Cn1cc(C(F)(F)F)nc1-c1ccc(OCC(O)CNCCOc2ccc(O)c(C(N)=O)c2)cc1` (stereo not given), the Potency entry was “inactive”.

For the molecule `NC1C=CC=C(C(=O)O)C1` (stereo not given), the Potency result was “inactive”.
